From PubChem BioAssay (NCATS) come the findings set out here.

The target of assay [1] is Cytochrome P450 3A4 (Homo sapiens) (UniProt P08684). Nature of the assay: qHTS Assay for Activators of Cytochrome P450 3A4 (AID 885). Also: nearly all actives have a fitted effect of over 65% in size. The method, boiled down:
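20nM CYP3A4 + 25uM Luciferin-PPXE (=KM), 200mM KPO4; cpd 10 min RT; NADPH regen, 60 min RT; stop w/ detection buffer, 20 min; luminescence. Normalized to 57 uM ketoconazole.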
Background: In qHTS, concentration-response curves come from the screen itself.

The target is the same in assay [2]. The experiment in a line: qHTS Assay for Inhibitors and Substrates of Cytochrome P450 3A4 (AID 884). Also: series mostly up to about 57 µM; nearly all actives have a fitted effect of over 50% in size. The method, boiled down: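 20 nM human CYP3A4 with 25 uM Luciferin-PPXE (at KM) in 200 mM KPO4, preincubated 10 min with compound; NADPH regeneration started a 60 min RT reaction. Luciferin detected by luminescence, normalized to 57 uM ketoconazole as full inhibition.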

Assay [3] deals with Cytochrome P450 2D6 (Homo sapiens) (UniProt P10635). Nature of the assay: qHTS Assay for Inhibitors and Substrates of Cytochrome P450 2D6 (AID 891). Also: nearly all actives have a fitted effect of over 60% in size. Also: potency is read from the fitted curve at half-maximal effect. The method, boiled down:
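Human CYP2D6 (5 nM) with 30 uM Luciferin-ME EGE (at Km) in 100 mM KPO4, compound preincubated 10 min, then NADPH regeneration system for 60 min at room temperature. Luciferin read by luminescence; normalized to 1.43 uM quinidine.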

Assay [4] concerns the target Guanine nucleotide-binding protein G(i) subunit alpha-1 (Homo sapiens) (UniProt P63096). Nature of the assay: qHTS Assay for Inhibitors of RGS12 GoLoco Motif Activity (Green Fluorophore) (AID 879).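 Also: negative values mean loss of peptide binding seen as reduced polarization.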 The method, boiled down:
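Fluorescence polarization assay: 50 nM Gαi1 with 10 nM FITC-labeled RGS12 GoLoco peptide in 10 mM Tris pH 7.5, 150 mM NaCl, 0.1 mM GDP, 0.05% NP40, 10 min at room temperature with compound.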

Assay [5] deals with 3',5'-cyclic-AMP phosphodiesterase 4B (Homo sapiens) (UniProt Q07343). Nature of the assay: qHTS Assay for Inhibitors of PDE-IV (AID 607; active = well fitted activation curve with a large enough effect in the main read-out, with a control signal flat, not every such curve was filed as active). The method, boiled down:
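ACTOne HEK293 cells carry a modified cAMP-gated CNG channel and express endogenous PDE4; plated 1000 cells/well, compounds up to 22.9 uM final. Membrane-potential dye fluorescence (ex 535/em 590) was read; parental cells received 10 uM forskolin + 100 uM RO 20-1724.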

In assay [6] the target is Cytochrome P450 2C9 (Homo sapiens) (UniProt P11712). The experiment in a line: qHTS Assay for Inhibitors and Substrates of Cytochrome P450 2C9 (AID 883). Also: nearly all actives have a fitted effect of over 60% in size. Also: potency is read from the fitted curve at half-maximal effect. The method, boiled down: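 Human CYP2C9 (10nM) with Luciferin-H at 100uM (its KM) in 25mM KPO4; compound preincubated 10 min at 37C, then NADPH regeneration for 60 min at 37C. Luciferin read by luminescence after detection reagent; normalized to 57uM sulphaphenazole as full inhibition.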
Cytochrome P450 2C9 (Homo sapiens), sequence (P11712 whole entry, looked up): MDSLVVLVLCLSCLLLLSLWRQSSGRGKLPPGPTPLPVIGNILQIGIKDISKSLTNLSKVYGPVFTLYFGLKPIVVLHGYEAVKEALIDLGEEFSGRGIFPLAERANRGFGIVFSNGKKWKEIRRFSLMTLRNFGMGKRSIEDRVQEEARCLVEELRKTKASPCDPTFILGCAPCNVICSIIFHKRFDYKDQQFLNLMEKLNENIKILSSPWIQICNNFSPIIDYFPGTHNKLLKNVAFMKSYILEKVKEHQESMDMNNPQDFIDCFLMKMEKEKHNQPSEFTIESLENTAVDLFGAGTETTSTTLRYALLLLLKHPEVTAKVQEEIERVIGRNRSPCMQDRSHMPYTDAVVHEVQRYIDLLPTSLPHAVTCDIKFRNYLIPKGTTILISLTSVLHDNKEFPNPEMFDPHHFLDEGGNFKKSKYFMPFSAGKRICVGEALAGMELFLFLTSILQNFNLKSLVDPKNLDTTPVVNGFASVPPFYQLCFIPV

A short description of assay [7]: Cellular Toxicity (caspase-3) Jurkat (AID 655).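 Also: potency is read from the fitted curve at half-maximal effect; cells exposed to compound for 16 h at 37 °C before reading.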 The method, boiled down:
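Jurkat cells (5000/well) in complete medium exposed 16 h at 37 C; caspase-3/7 activity read by Caspase-Glo luminescence after 20 min at room temperature. Normalized to DMSO and 100 uM tamoxifen; AC50 from Hill fits.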

A short description of assay [8]: Cellular Toxicity (caspase-3) HUV-EC-C (AID 656). The method, boiled down: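 HUV-EC-C cells (1000/well) in complete medium, compound-treated 16 h at 37 °C; caspase-3/7 activity read by Caspase-Glo 3/7 luminescence. Normalized to DMSO (basal) and 100 uM tamoxifen (100%); AC50 from Hill-equation concentration-response fits.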
Assay [9] in a line: Cellular Toxicity (caspase-3) SHSY5Y (AID 657). Also: potency is read from the fitted curve at half-maximal effect. The method, boiled down:
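SH-SY5Y human neuroblastoma cells, 1500/well, exposed to compound for 16 hours at 37 °C in complete medium. Caspase-3/7 activity read by Caspase-Glo luminescence after 1 hr at room temperature, normalized to DMSO and 10 uM staurosporine; AC50 from Hill fit.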

A short description of assay [10]: Cellular Toxicity (caspase-3) BJ (AID 658). The method, boiled down:
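BJ human foreskin fibroblasts, 1000 cells/well, treated 16 hours at 37 °C in complete medium; caspase 3/7 activity by Caspase-Glo luminescence after 1 hr at room temperature. Normalized to DMSO and 10 uM staurosporine; AC50 from Hill fits.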

The nature of assay [11]: Cellular Toxicity (caspase-3) MRC-5 (AID 659). The settings on record: Potency: caspase-3 activation. The method, boiled down: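 MRC-5 human normal lung fibroblasts, 1500 cells/well, treated 16 h at 37 °C in complete medium. Caspase 3/7 measured by Caspase-Glo luminescence after 1 h at room temperature. Normalized to DMSO and 10 uM staurosporine; AC50 from Hill fit.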
A short description of assay [12]: Cellular Toxicity (caspase-3) Mesangial (AID 660). The method, boiled down: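 Human renal glomerular mesangial cells (1000/well) were treated with compounds for 16 h at 37 °C in complete medium, then caspase 3/7 activity was read by Caspase-Glo luminescence. Data were normalized to DMSO and 100 uM tamoxifen; AC50 from Hill fits.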
The nature of assay [13]: Cellular Toxicity (caspase-3) SK-N-SH (AID 661). Also: potency is read from the fitted curve at half-maximal effect. The method, boiled down:
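SK-N-SH human neuroblastoma cells (1500/well) were treated with compounds for 16 hr at 37 °C in complete medium; caspase 3/7 activity was read by Caspase-Glo luminescence. AC50 came from Hill fits of data normalized to DMSO and 10 uM staurosporine.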

A short description of assay [14]: Cellular Toxicity (caspase-3) H-4-II-E (AID 663). Also: potency is read from the fitted curve at half-maximal effect.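 As to caspase-3 activation: cells exposed to compound for 16 hr before readout.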 To be noted: Potency: caspase-3 activation. The method, boiled down:
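Rat hepatoma H-4-II-E cells (1500/well) plated 5 hr, then exposed to compound titrations for 16 hr at 37 °C. Caspase-Glo 3/7 luminescence read after 20 min at RT; data normalized to DMSO and 100 uM tamoxifen, AC50 from Hill fits.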

Assay [15] can be described thus: Cellular Toxicity (caspase-3) N2a (AID 665).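 Also: compound exposure lasted 16 h at 37 °C before readout.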 Also: potency is read from the fitted curve at half-maximal effect. The settings on record: Potency: caspase-3 activation. The method, boiled down: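 Mouse N2a neuroblastoma cells (1500/well) were treated with compounds for 16 h at 37 °C, then caspase-3/7 activity was read by Caspase-Glo luminescence after 1 h at room temperature. Data were normalized to DMSO and 10 uM staurosporine; AC50 from Hill fits.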

Assay [16] can be described thus: Cellular Toxicity (caspase-3) NIH 3T3 (AID 666).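 Also: potency is read from the fitted curve at half-maximal effect; caspase signal read after 16 h compound exposure.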 The method, boiled down:
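Mouse NIH 3T3 fibroblasts (1000 cells/well) were treated with compound for 16 hr at 37°C in complete medium; caspase-3/7 activity was read by Caspase-Glo luminescence. Normalized to DMSO and 100 uM tamoxifen; AC50 from Hill fits.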

A short description of assay [17]: Cellular Toxicity (caspase-3) Renal Proximal Tubule (AID 667).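 Also: cells exposed to compound for 16 hours at 37 °C before detection.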 The method, boiled down: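 Freshly isolated primary rat kidney proximal tubule cells, 1000/well, treated 16 hr at 37 °C, then Caspase-Glo 3/7 luminescence after 1 hr. Normalized to DMSO and 10 uM staurosporine; AC50 from Hill fit.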
A short description of assay [18]: Cellular Toxicity (caspase-3) HepG2 (AID 654).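 Also: cells exposed to compound for 16 hours before reading.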 The method, boiled down: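 HepG2 cells (1500/well) in complete medium were treated with compounds for 16 hr at 37 °C. Caspase-3/7 activity was then read as luminescence from peptide-aminoluciferin cleavage. AC50 came from Hill fits, normalized to DMSO and 100 uM tamoxifen.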

Where “and” joins values, the source holds several entries; their conditions need not be identical. Identical values can stand only once. Values without a mark were called inactive. Inconclusive results are not listed. Entries that show only a call come without a potency. Calls of active or inactive are those of the source. Unless noted, calls follow the shape of the dose curve; as a rule, active = well fitted curve in the direction sought with a large enough effect; inconclusive = small, poorly fitted or top-dose-only effect, or another doubt; inactive = no such curve, though single readings can be large; an effect the other way counts as inactive or inconclusive.

Cytochrome P450 2D6 (Homo sapiens), sequence (P10635 whole entry, looked up): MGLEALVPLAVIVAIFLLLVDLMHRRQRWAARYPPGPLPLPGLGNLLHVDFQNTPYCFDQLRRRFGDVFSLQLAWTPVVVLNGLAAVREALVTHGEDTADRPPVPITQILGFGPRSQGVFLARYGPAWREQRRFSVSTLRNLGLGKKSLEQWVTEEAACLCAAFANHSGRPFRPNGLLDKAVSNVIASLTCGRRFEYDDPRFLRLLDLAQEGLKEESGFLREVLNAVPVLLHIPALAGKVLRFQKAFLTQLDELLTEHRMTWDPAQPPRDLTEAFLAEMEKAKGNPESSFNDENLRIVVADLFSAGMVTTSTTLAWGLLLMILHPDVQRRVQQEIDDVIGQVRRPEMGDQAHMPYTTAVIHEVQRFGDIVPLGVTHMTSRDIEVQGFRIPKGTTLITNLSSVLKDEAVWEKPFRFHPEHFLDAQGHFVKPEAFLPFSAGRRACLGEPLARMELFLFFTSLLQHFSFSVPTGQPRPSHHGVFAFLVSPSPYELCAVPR
Cytochrome P450 3A4 (Homo sapiens), sequence (P08684 whole entry, looked up): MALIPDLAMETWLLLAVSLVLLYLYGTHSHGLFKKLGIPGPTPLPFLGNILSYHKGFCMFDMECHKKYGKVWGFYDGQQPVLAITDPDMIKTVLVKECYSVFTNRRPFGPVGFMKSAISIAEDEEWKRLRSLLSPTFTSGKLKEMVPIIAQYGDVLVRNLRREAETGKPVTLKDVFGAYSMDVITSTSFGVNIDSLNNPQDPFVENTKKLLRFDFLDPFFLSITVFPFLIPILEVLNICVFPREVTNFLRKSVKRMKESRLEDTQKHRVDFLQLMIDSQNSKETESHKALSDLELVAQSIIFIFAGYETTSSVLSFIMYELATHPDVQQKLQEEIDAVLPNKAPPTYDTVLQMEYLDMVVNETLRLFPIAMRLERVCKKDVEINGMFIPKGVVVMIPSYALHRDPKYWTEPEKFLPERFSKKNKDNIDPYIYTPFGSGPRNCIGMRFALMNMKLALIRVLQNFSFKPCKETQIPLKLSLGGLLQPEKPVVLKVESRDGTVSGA
Guanine nucleotide-binding protein G(i) subunit alpha-1 (Homo sapiens), sequence (P63096 whole entry, looked up): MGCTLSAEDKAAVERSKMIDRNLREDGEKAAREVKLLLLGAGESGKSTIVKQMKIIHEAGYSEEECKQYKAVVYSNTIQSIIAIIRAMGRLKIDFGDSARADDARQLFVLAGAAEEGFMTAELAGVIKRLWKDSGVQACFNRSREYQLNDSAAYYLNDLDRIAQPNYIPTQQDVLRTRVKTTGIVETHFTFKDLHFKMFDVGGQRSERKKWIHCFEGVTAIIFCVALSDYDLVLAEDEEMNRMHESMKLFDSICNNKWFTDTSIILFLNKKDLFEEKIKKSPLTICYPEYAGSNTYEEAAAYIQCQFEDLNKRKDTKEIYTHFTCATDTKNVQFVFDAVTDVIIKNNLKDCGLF
3',5'-cyclic-AMP phosphodiesterase 4B (Homo sapiens), sequence (Q07343 whole entry, looked up): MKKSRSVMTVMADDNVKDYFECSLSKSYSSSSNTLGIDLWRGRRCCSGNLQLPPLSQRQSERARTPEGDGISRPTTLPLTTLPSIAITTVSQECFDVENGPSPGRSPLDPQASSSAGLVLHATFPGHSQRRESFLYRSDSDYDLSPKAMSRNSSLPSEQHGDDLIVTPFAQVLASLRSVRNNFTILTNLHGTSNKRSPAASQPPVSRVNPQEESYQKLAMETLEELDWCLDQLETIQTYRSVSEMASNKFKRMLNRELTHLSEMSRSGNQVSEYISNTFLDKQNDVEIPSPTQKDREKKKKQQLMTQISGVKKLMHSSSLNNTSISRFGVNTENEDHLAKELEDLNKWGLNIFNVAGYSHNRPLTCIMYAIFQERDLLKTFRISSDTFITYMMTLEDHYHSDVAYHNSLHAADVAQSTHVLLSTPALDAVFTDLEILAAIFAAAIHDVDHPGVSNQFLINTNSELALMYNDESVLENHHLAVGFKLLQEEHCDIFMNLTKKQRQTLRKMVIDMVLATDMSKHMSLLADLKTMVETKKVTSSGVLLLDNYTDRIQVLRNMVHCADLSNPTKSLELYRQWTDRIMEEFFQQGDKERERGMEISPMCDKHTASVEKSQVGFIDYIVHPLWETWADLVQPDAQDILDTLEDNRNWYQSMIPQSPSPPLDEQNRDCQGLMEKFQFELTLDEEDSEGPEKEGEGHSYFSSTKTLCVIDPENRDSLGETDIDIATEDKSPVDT

In the case of `CNCC[C@@H](Oc1ccccc1C)c1ccccc1`, the Potency entry in assay [1] was “inactive”.

Take `Cc1cccc(C)c1NC(=O)CN1CCN(CCCC(c2ccc(F)cc2)c2ccc(F)cc2)CC1`: the Potency entry in [2] was “inactive”. Further, the Potency in [3] was 5.01 µM (active).

As to `Cc1c(C(N)=O)cc([N+](=O)[O-])cc1[N+](=O)[O-]`, the Potency entry in assay [2] was “inactive”.

With `CCCCc1nc(Cl)c(CO)n1Cc1ccc(-c2ccccc2-c2nn[nH]n2)cc1`, in [1], the Potency entry is “inactive”.

Take `CCCCCCCCCCCCCCCCOP(=O)([O-])OCC[N+](C)(C)C`: the Potency result in assay [2] is “inactive”.

Consider `COc1cc(-c2ccc(=O)[nH]n2)ccc1OC(F)F`, for which the result in [4] was inactive. The Potency result in [2] and in assay [3] was “inactive” in each case.

As to `COc1cc(OC)cc(OC)c1`, the Potency result in assay [2] was “inactive”.

As for `COc1ccc(C2C(=O)c3ccccc3C2=O)cc1`, the Potency entry in [2] was “inactive”.

`CC(CCc1ccccc1)NCC(O)c1ccc(O)c(C(N)=O)c1` (configuration not stated): the Potency entry in [2] was “inactive”.

Consider `Cc1ccc(C(=O)C(C)CN2CCCCC2)cc1` (configuration not stated), for which the Potency result in assay [2] was “inactive”.

As for `OC(CCN1CCCCC1)(c1ccccc1)c1ccccc1`, the call in [5] was inactive. The Potency in assay [3] is 5.01 µM (active) and 1.26 µM (active).

For the compound `COc1ccc(CCN2CCC(Nc3nc4ccccc4n3Cc3ccc(F)cc3)CC2)cc1`, the Potency result in assay [6] and in [1] was “inactive” throughout. The Potency in assay [3] was 7.94 µM (active).

In the case of `Oc1ccc(Cl)c2cccnc12`, the Potency entry in [2] is “inactive”.

Regarding `OCc1ccccc1O`, the Potency entry in assay [2] is “inactive”.

As for `O=C(OCC(O)CO)c1ccccc1Nc1ccnc2cc(Cl)ccc12` (configuration not stated), the Potency entry in assay [1] was “inactive”.

For the compound `CCN1CCN(c2cc3c(cc2F)c(=O)c(C(=O)O)cn3C2CC2)CC1`, the Potency result in assay [2] is “inactive”.

In the case of `CO/N=C1\CN(c2nc3c(cc2F)c(=O)c(C(=O)O)cn3C2CC2)CC1CN` (configuration not stated), in assay [2], the Potency entry is “inactive”.

Turning to `COc1cccc2c1C(=O)c1c(O)c3c(c(O)c1C2=O)C[C@@](O)(C(=O)CO)C[C@@H]3O[C@H]1C[C@H](N)[C@H](O)[C@H](C)O1`, the Potency is 20 nM (active) in [7]; 15.8 nM (active) in [9]; 251 nM (active) in assay [13]; 31.6 µM (active) in assay [14]; 3.16 µM (active) in [15]; 0.398 µM (active) in assay [16]. The result in assay [8], in assay [10], in assay [12] and in assay [17] was inactive. For the same compound, the Potency entry in assay [11] and in assay [1] was “inactive” in each case.

For `CCOc1ccc(Cc2nccc3cc(OCC)c(OCC)cc23)cc1OCC`, in assay [6], the Potency is 3.98 µM (active). In addition, the Potency result in [1] is “inactive”.

As to `COc1c2occc2c(OC)c2c(=O)cc(C)oc12`, the Potency result in assay [1] was “inactive”.

As to `Oc1c(I)cc(Cl)c2cccnc12`, the Potency result in assay [18], in assay [9], in assay [11], in assay [13], in assay [14] and in assay [15] was “inactive” throughout. In addition, the result in [8], in assay [10], in assay [12] and in assay [17] was inactive. In addition, the Potency in assay [16] was 12.6 µM (active).

For the compound `Oc1c(I)cc(I)c2cccnc12`, the Potency result in assay [2] was “inactive”.

As for `CCN1CCC[C@H]1CNC(=O)c1c(OC)ccc(Br)c1OC`, the compound was called inactive in [5]. Also, the Potency in assay [3] is 0.199 µM (active).

Regarding `CCN(CCCc1ccccc1)CCCc1ccccc1`, the Potency entry in [2] was “inactive”.

With `CCOc1ccc2nc3cc(N)ccc3c(N)c2c1`, the Potency result in [2] is “inactive”.

For the compound `CN1CCC[C@@H]1c1cccnc1`, the result in assay [4] was inactive.

With `CCCCOc1cc(C(=O)NCCN(CC)CC)c2ccccc2n1`, the Potency entry in assay [2] was “inactive”.

For the compound `CC(C)(CO)[C@@H](O)C(=O)NCCCO`, in assay [2], the Potency result was “inactive”.

`CCCCOc1ccc(C(=O)CCN2CCCCC2)cc1`: the Potency is 2.51 µM (active) in assay [6] and 5.01 µM (active) in [3]. Besides, in assay [1], the Potency entry is “inactive”.

`CCCC1O[C@@H]2C[C@H]3[C@@H]4CCC5=CC(=O)C=C[C@]5(C)[C@H]4[C@@H](O)C[C@]3(C)[C@]2(C(=O)CO)O1` (some centres not stated): in assay [4], the outcome was inactive. Further, in [1], the Potency entry was “inactive”.
